# Source: the supplement of paper PMC6555819
# Tested on: VDR:RXRa (NR concentration 270 nM, RXRa partner concentration 90 nM)
# Experiment: PBM binding z-score (relative to random genomic background probes); higher = stronger binding; sequences stand for … in GC…GCGATTGACAGCGTAGAATGAAGG
# Method: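 Protein-binding microarray (Agilent 4x180K custom design, double-stranded 60-nt probes: 5' GC cap, 34-nt variable region, 24-nt constant primer region; full probe sequence given). Purified or IVT nuclear receptor:RXRα heterodimers (3:1 NR:RXRα, mostly 270:90 nM) or homodimers were incubated for 1 h in PBS with 2% milk and no ligand, then detected with Alexa488 antibodies. Fluorescence from o1-orientation probes (~5 replicates averaged) was converted to z-scores against 500 random hg19 background probes. Variable regions are seed direct-repeat (DR0–DR5) sites, all their single-nucleotide variants and half-site ablations.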
row,Sequence,PBM binding z-score
1,TCTATTAGTTGAAGGGCATCCGACGAGTCCGTTT,1.08
2,TAGCCTAGGTCAGATCGGGCCAGTAAACGCTATA,0.5
3,CAAACTAGGTTAAGAGGTCAAAGTCCGCTTCCCG,5.21
4,CCTATTAGTTGACCATAAGGGCAACCCAAGCTCG,0.972
5,CAGACTAGGTCAGGGCCAGTATAGGAGGAACGTT,-0.0309
6,TCGAATAGGTTAGGGGCATTCAGAATGGCGTCGA,0.8
7,TCTATTAGTTGAATAGGGCAACCGAAACAGCGGA,0.6
8,ACTAGCAGGCAAAGGGTCACTCAAGATTAGTCCG,2.98
9,ATCTCTAGGTAAAGTTCAGTGCAAGATCGATAGA,1.87
10,TCATATAGGTAAAGGTGAAATTCGAACGATATGA,1.03
11,TCGAGTAGGTTAGTCGAGGCATTCAGCCAACATA,-0.258
12,CAAACTAGGTCATAGGTCAAAGTCGAGCCAACCA,4.9
13,TAGCCTAGGTCATTGGGCCAGCATAGTACGCATC,2.14
14,CAAACTATGTCAAGAGGTCAAAGTCCGCTTCCCG,5.15
15,TAGGCTAGGTCATGCGGGCCAGTATAGTGTCGGC,2.63
16,ATATGTAGGTTACCTCCGGGTCATTCAGGCTATG,4.01
17,ATATGTAGGTTACATCCTGGTCATTCAGGCTATG,0.956
18,GGAACGAGGGCAAAGTTGATAGCGTCTGTCGACG,1.39
19,CCTCGGAGGACAAGAGGAGGTCAGAGCTGCCAGA,1.48
20,CCGACTGGGGTATAAGGTTACCATAAGCCAGCCC,0.219

row,Sequence,PBM binding z-score
1,TCATATAGGTAAAGGTAAAAGTCGAACGATATGA,0.657
2,GATAGAGGGTCAAGGCCAGAGTACGCGTATTGAT,3.37
3,TCGAGTAGGTGAGGGGCATTCAGAATGGCGTCGA,-0.0355
4,CCTACTGGGCCATTCAGAGGTCATTGAACATATG,4.16
5,CGTCCAGGGTCAATGCTAGGTCAGTGAAAGCATT,4.9
6,GATACAGGGTCAGCTAGAGACCAGAGTATGGAAA,2.23
7,CCTACTGGGCCAAGTTCATTGATCAGTCAAAGCA,2.89
8,TCTCGGAAGACACGAAGGTCAGAGCTTTCCAGAG,1.08
9,GCATCTAGGTAATACAAGGTGAAAGTCCGATTGT,0.32
10,GGAACGAAGGCAAGTTGATAGCAGAGTTTGATGG,-0.696
11,TCTATTAGTTGAAGGGCAACCTACGAGTCCGTTT,0.986
12,TAGCCCAGGTCATTGGGCCAGTATAGTACGCATC,3.03
13,AATACAGGGTCATCGTAGGCCAAAGTACGCACAG,5.62
14,GCATATAGGTAATACATGGTGAAAGTCCGATTGT,-0.0137
15,ACTAGTTGGTCAGCTGAGGTCACAAACAATTCGG,4.24
16,TACCCTAGGTCATGCGGGCCAGTATAGTGTCGGC,3.23
17,TATACAGGGGCAAAGGCCAGAGTACGAATGTCGA,1.03
18,TGAATGAGGTTATAATATCAGGGAACGTTGCAAA,1.35
19,ACTTACGGGTCAACGAGGTTCTAGCACGCGTATA,6.52
20,AGAATGAGGTTATACGTAGATTAGGGAAGAAAGT,1.44
